# ROC1-CUL1 inh: blocks human RBX1-Cullin-1 di-ubiquitin formation; 0.6% of 140,000 active; P62877+Q13616; in vitro K48 di-Ub FRET, acceptor:donor ratio, 45 min; inhibition, % at 10 µM; in the data active means inhibition above about 25%
# * marks the source's active call; other numbers are inactive results. The entries come from a sample that favours hits as a whole.
SMILES,ROC1-CUL1 inh
COc1cccc(C=Nc2ccc(C(N)=O)cc2)c1O,3.0
COc1cccc(NC(=O)CSc2nnc(COc3ccc(Cl)cc3)o2)c1,7.4
COc1cc2c(cc1OC)C1=C(C3=CCC(=O)[C@@]3(C)CC1)[C@H](C)S2,25.3*
Cc1cc2oc(C(=O)Nc3ccc(S(=O)(=O)N(C)Cc4ccccc4)cc3)cc(=O)c2cc1C,1.8
Clc1ccc2c(c1)CC(NCCc1ccccc1)c1ccccc1S2 (configuration not stated),-1.6
CCOC(=O)c1cc(S(=O)(=O)N2CCN(c3cccc(C)c3C)CC2)[nH]n1,-5.2
Cc1ccc(NC(=O)CC2Nc3ccccc3NC2=O)cc1C (configuration not stated),-0.5
O=C1NC(=Nc2ccccc2)S/C1=C/c1ccc(-c2ccc(Cl)cc2Cl)o1,-3.4
COCc1cc(C)nc(OCC(=O)N/N=C/c2cc(-c3ccccc3)n(-c3ccc(C)cc3)c2-c2ccccc2)c1C#N,2.8
Cn1c(=O)c2c(nc(N3CCCCC3)n2Cc2cccc(Cl)c2)n(C)c1=O,-8.1
O=C1C(Br)=CC2=C(c3ccccc3C(=O)O)C3C=C(Br)C(=O)C(Br)C3OC2=C1Br (configuration not stated),116.6*
O=C1NN(c2cccc(Br)c2)C(=O)/C1=C\c1ccc(-c2ccc(C(=O)O)cc2)o1,60.2*
CC(=O)Nc1ccc(Oc2cc(NC(=O)c3ccccc3)cc([N+](=O)[O-])c2)cc1,6.7
Cc1ccc2c(c1)C(=O)C(C(c1ccc(N(C)C)cc1)C1C(=O)Oc3ccc(C)cc3C1=O)C(=O)O2 (configuration not stated),-6.5
O=C(O)C12CC3CC(CC(S)(C3)C1)C2,2.6
Cn1nc(C(=O)NCc2ccc(F)cc2)c2c1-c1ccccc1SC2,4.6
CCOC(=O)c1c(C)n(C)c2c(Cl)c(Cl)c(O)c(O)c12,-0.1
CS(=O)(=O)C(C(=O)c1ccccc1)C(=O)c1ccccc1,-4.8
O=C(O)CCCCCN1C(=O)c2ccc3c4c(ccc(c24)C1=O)C(=O)N(CCCCCC(=O)O)C3=O,7.0
CCOc1cccc(CNc2ccc(O)cc2)c1OCc1ccccc1Cl,-2.8
COc1ccc(CNc2nc3c(-c4cccc(F)c4)nnn3c3ccccc23)cc1,1.9
O=S(=O)(CCc1nc2ccccc2[nH]1)c1ccc(Cl)cc1,2.4
COc1ccc(-c2[nH]nc3c2C(c2cc(I)cc(I)c2O)C(C#N)C(=N)O3)cc1 (configuration not stated),28.2*
CCc1ccc(NC(=O)CN2CCN(C3CCCCC3)C(=O)C2=O)cc1,-1.9
C=CCn1c(CNc2cccc3ccccc23)nnc1SC(C)C(=O)N/N=C/c1ccc(OC)cc1OC (configuration not stated),41.9*
SMILES,ROC1-CUL1 inh
O=C1/C(=C\c2cccc(O)c2)SC(=S)N1c1ccccc1,4.1
O=C1N=C(Cc2ccc(-c3ccccc3)o2)C(=O)N1Cc1ccc(Cl)cc1,5.6
O=c1[nH]n(-c2cc(Cl)cc(Cl)c2)c(O)c1C=C1C=Nc2ccccc21,-1.3
O=C1NN(c2ccc(I)cc2)C(=O)/C1=C\c1ccc(-c2ccc(Br)cc2C(=O)O)o1,45.0*
O=C(c1ccncc1)N(c1ccc2oc3c(c2c1)CCCC3)S(=O)(=O)c1ccc(F)cc1,1.6
O=C1NN(c2ccc(Cl)c(Cl)c2)C(=O)/C1=C/c1ccc(Br)cc1,57.4*
CCOC(=O)CC1(c2ccccc2)NC(=O)c2c(C)sc(C(=O)OCC)c2N1 (configuration not stated),-3.5
C=CCn1c(CNc2ccccc2)nnc1SC(C)C(=O)N/N=C/c1ccc(N(CC)CC)cc1 (configuration not stated),-1.6
O=S(=O)(O)c1ccc2c(S(=O)(=O)O)cccc2c1,5.3
COc1ccc(/C=C2\C(=O)NN(c3cccc(Cl)c3)C2=O)cc1OC,-8.5
O=C(O)c1ccc(CNC2CCCC2)cc1,-3.6
COc1cc(/C=C2/SC(=Nc3ccccc3C)NC2=O)c(Br)c(Br)c1O,5.5
